Laboratory results from PubChem BioAssay (Tox21).
“And” between values parts separate entries of the source, which are not always exact repeats. Equal values may be shown once. Results filed as inconclusive are left out. Entries that show only a call come without a potency. Where a structure was tested more than once in an assay, its records may differ in their call. The source made the active and inactive calls. Unless noted, calls follow the shape of the full dose curve.

Assays:
[1] = Nuclear factor erythroid 2-related factor 2/antioxidant responsive element (Nrf2/ARE) small molecule agonists: qHTS cell viability counter screen in human keratinocytes (AID 1919968; active = well fitted curve in the direction sought with a large enough effect in the repeat runs; an effect the other way counts as inactive or inconclusive; also: nearly all actives have a fitted effect of over 55% in size; also: potency is read from the fitted curve at half-maximal effect)
Summary of the method: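 Cytotoxicity was multiplexed with the Nrf2/ARE luciferase assay in the same wells. Stably transfected HaCaT keratinocytes were treated with test compounds for 23 h at 37 C. Cell viability was then measured by CellTiter-Fluor fluorescence.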

[2] = molecular target: Gonadotropin-releasing hormone receptor (Homo sapiens) (UniProt P30968); test: Human gonadotropin-releasing hormone receptor (GnRHR) small molecule agonists, calcium flux assay in GnRHR-HEK293 cells (AID 1920063); also: nearly all actives have a fitted effect of over 35% in size
Chain of Gonadotropin-releasing hormone receptor (Homo sapiens) (P30968 whole entry, looked up): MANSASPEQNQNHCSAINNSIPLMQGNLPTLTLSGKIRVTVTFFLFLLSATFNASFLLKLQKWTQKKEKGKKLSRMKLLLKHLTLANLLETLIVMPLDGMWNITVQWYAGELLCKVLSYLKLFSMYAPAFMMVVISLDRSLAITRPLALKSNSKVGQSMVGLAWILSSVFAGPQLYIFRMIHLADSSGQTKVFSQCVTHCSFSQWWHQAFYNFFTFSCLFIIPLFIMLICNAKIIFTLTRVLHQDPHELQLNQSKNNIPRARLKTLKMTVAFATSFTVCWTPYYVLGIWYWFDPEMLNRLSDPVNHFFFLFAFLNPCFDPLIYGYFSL
Summary of the method: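 Agonist activity was measured as intracellular calcium flux in HEK293 cells engineered to stably express human GnRHR. After dye loading for 1 hour at 37 C, compounds in DMSO were added and fluorescence was followed for 3 minutes.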

[3] = molecular target: KiSS-1 receptor (Homo sapiens) (UniProt Q969F8); test: Human kisspeptin (KISS1R) small molecule agonists, calcium flux assay in KISS1R-HEK293 cells (AID 1920064; active = well fitted curve in the direction sought with a large enough effect in the repeat runs; an effect the other way counts as inactive or inconclusive)
Chain of KiSS-1 receptor (Homo sapiens) (Q969F8 whole entry, looked up): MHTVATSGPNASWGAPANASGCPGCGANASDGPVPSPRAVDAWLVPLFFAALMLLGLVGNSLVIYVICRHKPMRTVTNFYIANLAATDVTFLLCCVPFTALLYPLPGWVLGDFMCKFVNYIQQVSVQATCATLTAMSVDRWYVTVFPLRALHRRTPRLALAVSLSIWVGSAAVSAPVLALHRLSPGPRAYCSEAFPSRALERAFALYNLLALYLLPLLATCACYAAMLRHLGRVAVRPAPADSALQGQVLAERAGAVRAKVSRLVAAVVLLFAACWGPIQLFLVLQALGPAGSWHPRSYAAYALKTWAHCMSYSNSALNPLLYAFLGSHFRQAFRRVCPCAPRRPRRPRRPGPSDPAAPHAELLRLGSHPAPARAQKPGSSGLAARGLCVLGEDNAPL
Summary of the method: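 Agonist activity is monitored as intracellular calcium rise in engineered HEK293 cells carrying human KISS1R. Cells are dye-loaded for 1 h at 37 C before compound addition, and fluorescence is recorded for 3 min.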

[4] = G protein-coupled receptor (GPCR) small molecule agonists, calcium flux assay: HEK293 wild type cell line counter screen (AID 1920065)
Summary of the method: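 Seed cells, incubate 18 h (37 C, 5% CO2); add calcium dye, 1 h at 37 C; pin-transfer compounds, ATP control or DMSO; read fluorescence 480/540 nm each second for 3 min.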

[5] = p53 small molecule agonists, cell-based qHTS assay with human liver microsomes (AID 1963577);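 also: p53 response element beta-lactamase reporter cells with liver microsomes plus NADPH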
Summary of the method: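 HLM-supplemented p53RE-bla reporter assay: 16 h compound exposure at 37 C, microsomes and NADPH each 0.5 mg/mL final, read by fluorescence intensity.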

[6] = p53 small molecule agonists, cell-based qHTS assay with rat liver microsomes (AID 1963578)
Summary of the method: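 Quantitative HTS of the Tox21 10K library: p53RE-bla cells, rat liver microsomes plus NADPH at 0.5 mg/mL final each, 16 h at 37 C, beta-lactamase fluorescence detection.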

[7] = p53 small molecule agonists, cell-based qHTS assay with human liver microsomes: qHTS cell viability counter screen (AID 1963579); also: nearly all actives have a fitted effect of over 45% in size; also: potency is read from the fitted curve at half-maximal effect
Summary of the method: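 Viability of p53RE-bla cells is measured as CellTiter-Glo luminescence following a 16 h, 37 C incubation with compound, liver microsomes from human donors and NADPH.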

[8] = p53 small molecule agonists, cell-based qHTS assay with rat liver microsomes: qHTS cell viability counter screen (AID 1963580); also: nearly all actives have a fitted effect of over 45% in size
Summary of the method: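 Cytotoxicity counter screen: intracellular ATP read by CellTiter-Glo luminescence in the p53 reporter wells. HCT-116 p53RE-bla cells were treated for 16 h at 37 C alongside rat liver microsomes and NADPH, each 0.5 mg/mL final.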

[9] = p53 small molecule agonists, cell-based qHTS assay: qHTS cell viability counter screen (AID 1963581); also: nearly all actives have a fitted effect of over 45% in size; also: potency is read from the fitted curve at half-maximal effect
Summary of the method: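 Viability was counter-screened in parallel with the p53 agonist reporter by measuring intracellular ATP luminescence in the same HCT-116 p53RE-bla wells after 16 h compound treatment at 37 C.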

[10] = p53 small molecule agonists, cell-based qHTS assay (AID 1963582; active = well fitted activation curve with a large enough effect in the signal ratio in the repeat runs, not every such curve was filed as active; the % refers to the signal ratio; also: potency is read from the fitted curve at half-maximal effect)
Summary of the method: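 Cells carrying a p53-responsive bla reporter are treated with test compounds for 16 h at 37 C; beta-lactamase activity is then detected with LiveBLAzer B/G FRET substrate after 2 h at room temperature.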

[11] = molecular target: 5-hydroxytryptamine receptor 2A (Homo sapiens) (UniProt P28223); test: 5-hydroxytryptamine receptor 2A (HTR2A) small molecule antagonists, cell-based qHTS assay (AID 1963586); also: nearly all actives have a fitted effect of over 45% in size; also: potency is read from the fitted curve at half-maximal effect
Chain of 5-hydroxytryptamine receptor 2A (Homo sapiens) (P28223 whole entry, looked up): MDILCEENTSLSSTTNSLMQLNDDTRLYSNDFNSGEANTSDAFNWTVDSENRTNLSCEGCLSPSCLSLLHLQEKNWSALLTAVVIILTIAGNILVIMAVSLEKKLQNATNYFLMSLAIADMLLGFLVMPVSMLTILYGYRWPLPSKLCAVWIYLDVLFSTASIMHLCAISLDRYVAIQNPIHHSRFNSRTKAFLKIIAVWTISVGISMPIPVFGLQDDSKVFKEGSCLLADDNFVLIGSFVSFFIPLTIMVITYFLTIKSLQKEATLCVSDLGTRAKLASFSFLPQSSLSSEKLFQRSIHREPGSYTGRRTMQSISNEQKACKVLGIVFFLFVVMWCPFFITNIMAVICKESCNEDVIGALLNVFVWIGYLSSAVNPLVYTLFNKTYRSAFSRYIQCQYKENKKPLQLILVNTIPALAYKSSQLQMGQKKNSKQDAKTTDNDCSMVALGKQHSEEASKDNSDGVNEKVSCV
Summary of the method: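 CHO cells stably expressing human HTR2A were plated for 18 h at 37 C, then loaded with calcium dye for 1 h. Compounds were preincubated 5 min at room temperature before DOI (4 nM solution) was added. Kinetic fluorescence was read for 3 min.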

[12] = molecular target: 5-hydroxytryptamine receptor 2A (Homo sapiens) (UniProt P28223); test: 5-hydroxytryptamine receptor 2A (HTR2A) small molecule agonists, cell-based qHTS assay (AID 1963587); also: nearly all actives have a fitted effect of over 30% in size; also: potency is read from the fitted curve at half-maximal effect
Summary of the method: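 Kinetic calcium-flux fluorescence (2 min, 1 sec intervals) after compound addition in agonist mode. HTR2A-CHO cells were cultured 18 h, then dye-loaded 1 h at 37 C.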

[13] = molecular target: Muscarinic acetylcholine receptor M1 (Homo sapiens) (UniProt P11229); test: Cholinergic receptor muscarinic 1 (CHRM1) small molecule antagonists, cell-based qHTS assay (AID 1963588); also: nearly all actives have a fitted effect of over 40% in size; also: potency is read from the fitted curve at half-maximal effect
Chain of Muscarinic acetylcholine receptor M1 (Homo sapiens) (P11229 whole entry, looked up): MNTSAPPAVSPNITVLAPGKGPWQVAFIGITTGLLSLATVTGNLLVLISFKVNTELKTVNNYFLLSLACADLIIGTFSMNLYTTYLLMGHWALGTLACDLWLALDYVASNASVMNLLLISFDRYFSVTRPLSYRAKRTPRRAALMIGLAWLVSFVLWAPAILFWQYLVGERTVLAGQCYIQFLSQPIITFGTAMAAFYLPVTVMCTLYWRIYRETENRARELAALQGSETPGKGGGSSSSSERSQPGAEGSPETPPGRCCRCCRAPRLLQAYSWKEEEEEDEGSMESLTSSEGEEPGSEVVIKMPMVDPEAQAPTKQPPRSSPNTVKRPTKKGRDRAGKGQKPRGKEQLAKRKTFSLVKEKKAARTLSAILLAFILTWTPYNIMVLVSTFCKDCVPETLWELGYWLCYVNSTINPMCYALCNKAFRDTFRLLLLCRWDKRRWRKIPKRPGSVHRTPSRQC
Summary of the method: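 Compounds were tested at 15 concentrations in three independent runs. Dye-loaded CHRM1-CHO cells were exposed 5 min at room temperature before stimulation by acetylcholine added at 50nM. Intracellular calcium was read kinetically on FDSS for 3 min.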

[14] = molecular target: Muscarinic acetylcholine receptor M1 (Homo sapiens) (UniProt P11229); test: Cholinergic receptor muscarinic 1 (CHRM1) small molecule agonists, cell-based qHTS assay (AID 1963589); also: nearly all actives have a fitted effect of over 35% in size; also: potency is read from the fitted curve at half-maximal effect
Summary of the method: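 Cells were plated and incubated 18 h at 37 C/5% CO2, loaded with calcium dye for 1 h at 37 C, then treated with compounds in DMSO. Fluorescence was recorded kinetically at 1 sec intervals.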

[15] = cAMP Responsive Elements (CRE) small molecule agonists, cell-based qHTS assay (AID 1963590)
Summary of the method: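 Cells carrying a CRE-driven beta-lactamase reporter (HEK 293T) are seeded, incubated overnight (18 h), and treated with test compounds for 3 h at 37 C; reporter activity is then detected with a FRET substrate after 2 h at room temperature.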

[16] = cAMP Responsive Elements (CRE) small molecule antagonists, cell-based qHTS assay (AID 1963591; active = well fitted inhibition curve with a large enough effect in the signal ratio in the repeat runs, not every such curve was filed as active; the % refers to the signal ratio)
Summary of the method: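 Cells (CRE-bla HEK 293T, DMEM with 10% dialyzed FBS and 25 mM HEPES) are seeded and incubated 18 h. Compounds are added with NKH477 agonist at 0.25 uM final for 3 h, then FRET substrate for 2 h.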

[17] = molecular target: Beta-2 adrenergic receptor (Homo sapiens) (UniProt P07550); test: Adrenergic beta2 receptor (ADRB2) small molecule antagonists, cell-based qHTS assay (AID 1963592); also: series mostly up to about 92 µM; nearly all actives have a fitted effect of over 50% in size
Chain of Beta-2 adrenergic receptor (Homo sapiens) (P07550 whole entry, looked up): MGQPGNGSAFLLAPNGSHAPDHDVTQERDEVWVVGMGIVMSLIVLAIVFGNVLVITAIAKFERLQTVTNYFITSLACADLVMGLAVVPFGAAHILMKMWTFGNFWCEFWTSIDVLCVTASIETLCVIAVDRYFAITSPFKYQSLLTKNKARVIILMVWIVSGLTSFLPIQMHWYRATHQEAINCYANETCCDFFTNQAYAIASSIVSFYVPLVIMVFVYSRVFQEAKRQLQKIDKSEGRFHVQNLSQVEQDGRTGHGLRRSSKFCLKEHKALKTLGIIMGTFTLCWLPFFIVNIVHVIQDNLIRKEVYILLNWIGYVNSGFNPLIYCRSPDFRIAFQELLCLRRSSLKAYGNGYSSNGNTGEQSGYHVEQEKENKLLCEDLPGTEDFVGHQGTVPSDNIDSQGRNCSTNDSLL
Summary of the method: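 Assay format: CHO-ADRB2 cells, 18-20hr seeding at 37C/5% CO2, then compound plus 1nM isoproterenol agonist mix for 0.5hr RT. Homogeneous time-resolved fluorescence cAMP detection after 1hr, expressed as 665/615 nm ratio.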

[18] = molecular target: Beta-2 adrenergic receptor (Homo sapiens) (UniProt P07550); test: Adrenergic beta2 receptor (ADRB2) small molecule agonists, cell-based qHTS assay (AID 1963593);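 also: CHO cells stably overexpressing human ADRB2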
Summary of the method: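 CHO cells stably over-expressing ADRB2 were plated overnight at 37C, then dosed with compounds plus a stimulation mix containing 100uM IBMX and 25uM Ro-20-1724 for 0.5hr at room temperature. cAMP was measured by HTRF competition, 1hr.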

[19] = molecular target: D(2) dopamine receptor (Homo sapiens) (UniProt P14416); test: Dopamine D2 receptor (DRD2) small molecule agonists, cell-based qHTS assay (AID 1963594); also: nearly all actives have a fitted effect of over 35% in size
Chain of D(2) dopamine receptor (Homo sapiens) (P14416 whole entry, looked up): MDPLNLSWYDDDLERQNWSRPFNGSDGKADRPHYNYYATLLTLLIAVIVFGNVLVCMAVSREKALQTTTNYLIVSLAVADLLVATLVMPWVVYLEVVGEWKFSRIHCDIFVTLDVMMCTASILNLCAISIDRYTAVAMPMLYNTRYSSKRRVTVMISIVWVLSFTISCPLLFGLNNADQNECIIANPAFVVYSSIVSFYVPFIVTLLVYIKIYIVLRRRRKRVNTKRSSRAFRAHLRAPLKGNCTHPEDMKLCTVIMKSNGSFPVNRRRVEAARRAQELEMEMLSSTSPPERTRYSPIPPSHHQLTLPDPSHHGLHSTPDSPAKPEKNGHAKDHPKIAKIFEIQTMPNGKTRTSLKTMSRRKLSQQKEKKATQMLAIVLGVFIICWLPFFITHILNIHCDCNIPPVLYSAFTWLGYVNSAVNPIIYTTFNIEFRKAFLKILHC
Summary of the method: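 cAMP accumulation in DRD2-HEK293 cells measured by HTRF after 1 h detection; compounds added 10 min before NKH477 (200nM […]) forskolin-analogue stimulation, 30 min at room temperature, with Ro20-1724 present at 0.1 mM final.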

[20] = molecular target: D(2) dopamine receptor (Homo sapiens) (UniProt P14416); test: Dopamine D2 receptor (DRD2) small molecule antagonists, cell-based qHTS assay (AID 1963595; active = well fitted inhibition curve with a large enough effect in the signal ratio in the repeat runs, with a control signal flat; the % refers to the signal ratio; also: potency is read from the fitted curve at half-maximal effect)
Summary of the method: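 Stable D2 receptor HEK293 line, 24 h after seeding. Compound preincubated 10 min, then quinpirole (12 nM) with forskolin analogue NKH477 (200 nM), 30 min, room temperature. Detection by time-resolved FRET of cAMP.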

Compound	Potency [1]	Potency [2]	Potency [3]	Potency [4]	Potency [5]	Potency [6]	Potency [7]	Potency [8]	Potency [9]	Potency [10]	Potency [11]	Potency [12]	Potency [13]	Potency [14]	Potency [15]	Potency [16]	Potency [17]	Potency [18]	Potency [19]	Potency [20]
O=[N+]([O-])c1cc(C(F)(F)F)ccc1Cl	inactive	inactive	inactive	inactive	inactive	inactive	inactive	inactive	inactive	inactive	inactive	inactive	inactive	inactive	inactive	inactive	inactive	inactive	inactive	inactive
CCCCCCCCCCCCN	inactive and 30.6 µM (active)	–	inactive	inactive	inactive	inactive	–	inactive	inactive	inactive	–	24.5 µM (active) and inactive	inactive	inactive and 24.5 µM (active)	inactive	–	inactive	inactive	inactive	inactive and 43.3 µM (active)
Cc1ccc(Cl)cc1	inactive	inactive	inactive	inactive	inactive	inactive	inactive	inactive	inactive	inactive	inactive	inactive	inactive	inactive	inactive	inactive	inactive	inactive	inactive	–
CN(C)c1ccc(C(=C2C=CC(=[N+](C)C)C=C2)c2ccccc2)cc1	4.33 µM (active) and 6.68 µM (active)	–	inactive	–	inactive	inactive	14.5 µM (active) [middle of 4 runs]	–	4.08 µM (active) and 3.97 µM (active)	–	inactive	inactive	4.72 µM (active) and inactive and 18.3 µM (active)	inactive	–	–	inactive	–	–	16.8 µM (active)
COC(=O)CCC(=O)OC	inactive	–	inactive	inactive	inactive	inactive	inactive	inactive	inactive	–	inactive	–	inactive	inactive	inactive	inactive	inactive	inactive	–	inactive
O=S(=O)(O)c1ccc2ccccc2c1	inactive	–	inactive	inactive	–	inactive	inactive	inactive	inactive	inactive	inactive	inactive	inactive	inactive	inactive	inactive	inactive	inactive	inactive	inactive
CCCCCCCCCCCC[N+](C)(C)Cc1ccccc1	23.9 µM (active) and 29.7 µM (active) and 11.9 µM (active)	–	inactive	inactive	–	–	44.9 µM (active) and 49.7 µM (active) and 19.9 µM (active)	inactive	49.7 µM (active) and 22.3 µM (active)	–	1.3 µM (active) and inactive and 16.3 µM (active)	48 µM (active)	1.02 µM (active) and 650 nM (active)	inactive	–	–	inactive	–	inactive	inactive and 59.2 µM (active) and 29.8 µM (active)
NCCOCCO	inactive	–	inactive	inactive	inactive	inactive	inactive	inactive	inactive	–	inactive	inactive	inactive	–	inactive	inactive	inactive	inactive	inactive	–
CCc1cc(C(N)=S)ccn1	inactive	inactive	inactive	inactive	inactive	–	inactive	inactive	inactive	inactive	inactive	inactive	inactive	inactive	–	inactive	inactive	inactive	inactive	inactive
S=c1nc[nH]c2nc[nH]c12	inactive	inactive	inactive	inactive	inactive	inactive	inactive	inactive	inactive	9.99 µM (active) and 7.93 µM (active)	–	–	–	–	inactive	inactive	inactive	inactive	inactive	inactive
FC(F)(F)c1ccc(Cl)c(Cl)c1	–	inactive	inactive	inactive	inactive	inactive	inactive	inactive	inactive	inactive	inactive	inactive	inactive	inactive	inactive	inactive	inactive	inactive	inactive	inactive
Nc1ccc(S(N)(=O)=O)cc1	inactive	inactive	inactive	inactive	–	–	–	–	inactive	inactive	–	–	–	–	inactive	inactive	inactive	inactive	inactive	inactive
CC(C)Cc1ccccc1	inactive	inactive	inactive	inactive	inactive	inactive	inactive	–	inactive	inactive	inactive	inactive	inactive	inactive	inactive	inactive	inactive	inactive	–	inactive
CCCC[P+](CCCC)(CCCC)CCCC	inactive	inactive	inactive	inactive	–	inactive	–	inactive	inactive	inactive	inactive	inactive	inactive	inactive	–	–	inactive	inactive	inactive	inactive
CC(=O)Nc1ccccc1	inactive	–	inactive	inactive	–	–	inactive	inactive	inactive	–	inactive	inactive	–	inactive	–	inactive	inactive	inactive	inactive	inactive
O=C(O)c1cccnc1	inactive	inactive	inactive	inactive	–	–	–	–	–	–	–	–	–	–	inactive	inactive	inactive	inactive	inactive	inactive
